# Results filed as inconclusive are left out. Entries that show only a call come without a potency. Calls of active or inactive are those of the source. Calls come from the whole dose curve.
# Assay: qHTS assay for small molecule agonists of the antioxidant response element (ARE) signaling pathway - cell viability counter screen (AID 743203); note: nearly all actives have a fitted effect of over 55% in size
# Conditions: ARE-bla HepG2 viability, CellTiter-Glo luminescence, 16 h; series mostly up to 73.3 µM
# Text: National Center for Advancing Translational Sciences [NCATS]
# NIH Chemical Genomics Center [NCGC]
# U.S. Environmental Protection Agency [EPA]
# National Institutes of Environmental Health Sciences [NIEHS]
# National Toxicology Program [NTP]
# U.S. Food and Drug Administration [FDA]
# Oxidative stress has been implicated in the pathogenesis of a variety of diseases ranging from cancer to neurodegeneration. The antioxidant response element (ARE) signaling pathway plays an important role in the amelioration of oxidative stress. The CellSensor ARE-bla HepG2 cell line (Invitrogen) can be used for analyzing the Nrf2/antioxidant response signaling pathway. Nrf2 (NF-E2-related factor 2) and Nrf1 are transcription factors that bind to AREs and activate these genes. The CellSensor ARE-bla Hep G2 cell line contains a beta-lactamase reporter gene under control of the Antioxidant Response Element (ARE) stably integrated into HepG2 cells. The activation of the report gene under culture conditions can be detected by fluorescence intensity. This cell line has been used to screen the Tox21 10K compound library to identify agonists that induce oxidative stress. The cytotoxicity of the Tox21 compound library against the ARE-bla cell line was tested in parallel by measuring the cell viability using CellTiter-Glo assay (Promega, Madison, WI) in the same wells.
# Tox21 Assay Protocol Summary:
# ARE-bla HepG2 cells were dispensed at 2,000 cells/5 ul/well in 1536-well white wall/solid bottom plates using a Multidrop Combi (ThermoFisher Scientific, Waltham, MA) dispenser. After the assay plates were incubated at 37C/5% CO2 for 5 hrs, 23 nL of compounds dissolved in DMSO, positive controls or DMSO only was transferred to the assay plate by a pintool work station (Kalypsys, San Diego, CA). The plates were incubated at 37C/5% CO2 for 16 hrs, followed by addition of 4 ul/well of CellTiter-Glo reagent into the assay plates using a Flying Reagent Dispenser (Aurora Discovery, San Diego, CA). After 30 min incubation at room temperature, the luminescence intensity in the assay plates was measured using a ViewLux (PerkinElmer, Shelton, CT) plate reader.
# Potency is the fitted concentration of half-maximal effect.
row,SMILES,Potency
1,CCOC(C)=O,inactive
2,CCCC(C(=O)OCCN(CC)CC)(c1ccccc1)c1ccccc1,inactive
3,CC=C(Cl)Cl,inactive
4,CC1=Nc2ccc3ccccc3c2C1(C)C,inactive
5,CC(C)=CC(=O)C=C(C)C,inactive
6,Oc1ccc(Cl)c2cccnc12,inactive
7,Cc1ccccc1S,inactive
8,C[C@H]1c2cccc(O)c2C(O)=C2C(=O)[C@]3(O)C(O)=C(C(N)=O)C(=O)[C@@H](N(C)C)[C@@H]3[C@@H](O)[C@@H]21,inactive
9,CC(=O)Nc1cc(S(=O)(=O)O)cc2cc(S(=O)(=O)O)c(N=Nc3ccccc3)c(O)c12,inactive
10,O=C1c2ccccc2C(=O)N1CCc1noc(-c2ccc(CN3CCCCCC3)s2)n1,inactive
11,NC1[C@H]2CN(c3nc4c(cc3F)c(=O)c(C(=O)O)cn4-c3ccc(F)cc3F)C[C@@H]12 (stereo not given in full),inactive
12,NCCNCCO,inactive
13,CN1C(C(=O)Nc2ccccn2)=C(O)c2sccc2S1(=O)=O,inactive
14,O=C1c2ccccc2C(=O)C1c1ccc(Br)cc1,inactive
15,CCCCC(CC)COP(=O)(O)O (stereo not given),inactive
16,CC(C)=CCC1C(=O)N(c2ccccc2)N(c2ccccc2)C1=O,inactive
17,CC(C)c1nc(CN(C)C(=O)N[C@H](C(=O)N[C@@H](Cc2ccccc2)C[C@H](O)[C@H](Cc2ccccc2)NC(=O)OCc2cncs2)C(C)C)cs1,inactive
18,O=C=Nc1ccc(Cl)c(Cl)c1,inactive
19,C[C@@H]1CC(=O)NN=C1c1ccc(NN=C(C#N)C#N)cc1,inactive
20,C(=C\c1ccccc1)/c1ccccc1,inactive

row,SMILES,Potency
1,COC(=O)CCS,inactive
2,CCOc1ccccc1O[C@H](c1ccccc1)[C@H]1CNCCO1,inactive
3,O=C(O)CCc1nc(-c2ccccc2)c(-c2ccccc2)o1,inactive
4,C=CCc1ccccc1OCC(O)CNC(C)C (stereo not given),inactive
5,CC(C)COCC(CN(Cc1ccccc1)c1ccccc1)N1CCCC1 (stereo not given),26.6 µM (active)
6,O=c1cc(-c2ccccc2)oc2cc(O)cc(O)c12,inactive
7,C=C(C)[C@@H]1CCC2=CCC[C@@H](C)[C@]2(C)C1,inactive
8,Nc1nnc(-c2ccc([N+](=O)[O-])o2)o1,48.6 µM (active)
9,CCCCCCCC/C=C\CCCCCCCCCCCC(=O)O,inactive
10,Cc1ccc(C(C)(C)O)cc1,inactive
11,c1ccc2sc(SN(C3CCCCC3)C3CCCCC3)nc2c1,inactive
12,CCOc1ccc(Cc2nccc3cc(OCC)c(OCC)cc23)cc1OCC,inactive
13,CCCCN(CCCC)C(C(N)=O)c1ccc(OC)cc1 (stereo not given),inactive
14,C/C=C\C/C=C/CCCCCCCCOC(C)=O,inactive
15,O=C(OCC(O)CO)c1ccccc1Nc1ccnc2cc(Cl)ccc12 (stereo not given),inactive
16,O=C1CCCCCCCCCCOCCCCO1,inactive
17,C/C=C(/C(=C/C)c1ccc(O)cc1)c1ccc(O)cc1,inactive
18,O=c1[nH]c2ccc(Cl)cc2o1,inactive
19,C=C1c2cccc(O)c2C(O)=C2C(=O)[C@]3(O)C(O)=C(C(N)=O)C(=O)[C@@H](N(C)C)[C@@H]3[C@@H](O)[C@H]12,inactive
20,C[C@]12CC[C@@H]3c4ccc(O)cc4CC[C@H]3[C@@H]1CC[C@@H]2OC(=O)CCC1CCCC1,inactive
